Drawing on ChEMBL document CHEMBL1961873, “Compounds: GSK PKIS; Assays: Nanosyn kinase panel” (2012), this text covers inhibition for seven molecules.

The target of assay [1] is Mast/stem cell growth factor receptor Kit (Homo sapiens) (UniProt P10721). The following applies: at 1 µM.
Assay [2] deals with Mast/stem cell growth factor receptor Kit (Homo sapiens), P10721 [D816V]. The following applies: at 0.1 µM.
Assay [3] has the same test system. The note with it: at 1 µM.
Assay [4] deals with Mast/stem cell growth factor receptor Kit (Homo sapiens), P10721 [T670I]. The note with it: at 0.1 µM.
Mast/stem cell growth factor receptor Kit (Homo sapiens), P10721 [T670I], sequence (P10721 whole entry T670I): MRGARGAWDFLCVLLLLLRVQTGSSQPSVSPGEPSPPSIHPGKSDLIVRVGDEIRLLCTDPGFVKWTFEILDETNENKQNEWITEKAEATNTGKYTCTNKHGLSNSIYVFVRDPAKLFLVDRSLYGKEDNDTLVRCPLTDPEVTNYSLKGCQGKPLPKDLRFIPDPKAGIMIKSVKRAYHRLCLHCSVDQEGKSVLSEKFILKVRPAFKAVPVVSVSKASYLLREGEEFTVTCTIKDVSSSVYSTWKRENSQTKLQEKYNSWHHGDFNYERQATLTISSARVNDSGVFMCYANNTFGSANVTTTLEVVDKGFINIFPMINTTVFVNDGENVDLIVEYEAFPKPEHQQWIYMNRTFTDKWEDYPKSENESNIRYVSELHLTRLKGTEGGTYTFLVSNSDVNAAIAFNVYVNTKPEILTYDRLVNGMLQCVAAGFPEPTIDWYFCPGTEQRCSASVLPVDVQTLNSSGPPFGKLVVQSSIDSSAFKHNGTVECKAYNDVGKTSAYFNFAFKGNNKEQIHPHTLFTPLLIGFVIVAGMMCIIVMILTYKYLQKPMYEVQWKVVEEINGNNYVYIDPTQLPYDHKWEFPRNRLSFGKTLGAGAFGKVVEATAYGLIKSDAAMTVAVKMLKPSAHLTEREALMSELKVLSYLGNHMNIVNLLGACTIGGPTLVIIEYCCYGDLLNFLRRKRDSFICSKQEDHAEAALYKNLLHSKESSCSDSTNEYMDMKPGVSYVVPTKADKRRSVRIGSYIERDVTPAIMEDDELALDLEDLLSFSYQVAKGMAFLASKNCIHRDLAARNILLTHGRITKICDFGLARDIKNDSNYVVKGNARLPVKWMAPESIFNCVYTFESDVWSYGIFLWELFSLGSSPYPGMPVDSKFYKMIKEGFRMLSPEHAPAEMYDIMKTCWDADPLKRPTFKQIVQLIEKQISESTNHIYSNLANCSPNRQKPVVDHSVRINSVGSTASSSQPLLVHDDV
The test system is the same in assay [5]. The following applies: at 1 µM.
Assay [6] relates to Mast/stem cell growth factor receptor Kit (Homo sapiens), P10721 [V560G]. The note with it: at 0.1 µM.
Mast/stem cell growth factor receptor Kit (Homo sapiens), P10721 [V560G], sequence (P10721 whole entry V560G): as the sequence (P10721 whole entry T670I) above, with V560G, I670T counted along it
The test system is the same in assay [7]. The following applies: at 1 µM.
For assay [8], the target named is Tyrosine-protein kinase Lck (Homo sapiens) (UniProt P06239). The following applies: at 0.1 µM.
Tyrosine-protein kinase Lck (Homo sapiens), sequence (P06239 2-509 limits assumed): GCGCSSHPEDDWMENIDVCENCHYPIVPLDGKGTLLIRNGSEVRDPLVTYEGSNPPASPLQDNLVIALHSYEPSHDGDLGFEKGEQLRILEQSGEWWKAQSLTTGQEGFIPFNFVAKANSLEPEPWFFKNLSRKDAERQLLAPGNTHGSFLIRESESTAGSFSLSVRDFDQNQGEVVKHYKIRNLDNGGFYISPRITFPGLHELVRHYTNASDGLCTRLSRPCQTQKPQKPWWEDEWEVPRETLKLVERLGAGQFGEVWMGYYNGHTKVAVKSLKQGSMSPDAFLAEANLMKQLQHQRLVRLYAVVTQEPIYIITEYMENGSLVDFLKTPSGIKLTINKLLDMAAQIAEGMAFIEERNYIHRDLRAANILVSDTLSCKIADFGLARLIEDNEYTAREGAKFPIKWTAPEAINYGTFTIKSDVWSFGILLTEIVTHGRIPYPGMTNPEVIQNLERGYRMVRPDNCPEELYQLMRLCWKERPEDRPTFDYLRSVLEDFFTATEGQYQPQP
Assay [9] shares this target. The following applies: at 1 µM.
Assay [10] addresses Leukocyte tyrosine kinase receptor (Homo sapiens) (UniProt P29376). The following applies: at 0.1 µM.
Assay [11] has the same target. The note with it: at 1 µM.
The target in assay [12] is Tyrosine-protein kinase Lyn (Homo sapiens) (UniProt P07948). The following applies: at 0.1 µM.
Tyrosine-protein kinase Lyn (Homo sapiens), sequence (P07948 2-512 limits assumed): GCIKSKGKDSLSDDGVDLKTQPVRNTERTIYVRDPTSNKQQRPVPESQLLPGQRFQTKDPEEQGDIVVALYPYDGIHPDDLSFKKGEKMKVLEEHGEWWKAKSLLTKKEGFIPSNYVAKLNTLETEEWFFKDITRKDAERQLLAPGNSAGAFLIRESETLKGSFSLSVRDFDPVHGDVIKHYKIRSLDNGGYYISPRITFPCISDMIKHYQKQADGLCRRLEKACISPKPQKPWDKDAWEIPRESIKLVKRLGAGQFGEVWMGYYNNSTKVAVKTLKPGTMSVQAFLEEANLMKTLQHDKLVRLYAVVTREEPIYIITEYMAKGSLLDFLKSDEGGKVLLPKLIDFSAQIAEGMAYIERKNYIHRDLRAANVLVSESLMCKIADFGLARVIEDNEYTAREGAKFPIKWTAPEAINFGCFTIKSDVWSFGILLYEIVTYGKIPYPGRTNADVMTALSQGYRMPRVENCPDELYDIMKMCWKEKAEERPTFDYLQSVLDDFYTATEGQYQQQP
Assay [13] has the same target. The following applies: at 1 µM.
Assay [14] shares this target. The note with it: at 0.1 µM. The source holds these as a separate data set.
Assay [15] shares this target. The note with it: at 1 µM. The source holds these as a separate data set.
Assay [16] concerns the target T1, Tyrosine-protein kinase Mer (Homo sapiens) (UniProt Q12866).
T1 sequence (whole entry): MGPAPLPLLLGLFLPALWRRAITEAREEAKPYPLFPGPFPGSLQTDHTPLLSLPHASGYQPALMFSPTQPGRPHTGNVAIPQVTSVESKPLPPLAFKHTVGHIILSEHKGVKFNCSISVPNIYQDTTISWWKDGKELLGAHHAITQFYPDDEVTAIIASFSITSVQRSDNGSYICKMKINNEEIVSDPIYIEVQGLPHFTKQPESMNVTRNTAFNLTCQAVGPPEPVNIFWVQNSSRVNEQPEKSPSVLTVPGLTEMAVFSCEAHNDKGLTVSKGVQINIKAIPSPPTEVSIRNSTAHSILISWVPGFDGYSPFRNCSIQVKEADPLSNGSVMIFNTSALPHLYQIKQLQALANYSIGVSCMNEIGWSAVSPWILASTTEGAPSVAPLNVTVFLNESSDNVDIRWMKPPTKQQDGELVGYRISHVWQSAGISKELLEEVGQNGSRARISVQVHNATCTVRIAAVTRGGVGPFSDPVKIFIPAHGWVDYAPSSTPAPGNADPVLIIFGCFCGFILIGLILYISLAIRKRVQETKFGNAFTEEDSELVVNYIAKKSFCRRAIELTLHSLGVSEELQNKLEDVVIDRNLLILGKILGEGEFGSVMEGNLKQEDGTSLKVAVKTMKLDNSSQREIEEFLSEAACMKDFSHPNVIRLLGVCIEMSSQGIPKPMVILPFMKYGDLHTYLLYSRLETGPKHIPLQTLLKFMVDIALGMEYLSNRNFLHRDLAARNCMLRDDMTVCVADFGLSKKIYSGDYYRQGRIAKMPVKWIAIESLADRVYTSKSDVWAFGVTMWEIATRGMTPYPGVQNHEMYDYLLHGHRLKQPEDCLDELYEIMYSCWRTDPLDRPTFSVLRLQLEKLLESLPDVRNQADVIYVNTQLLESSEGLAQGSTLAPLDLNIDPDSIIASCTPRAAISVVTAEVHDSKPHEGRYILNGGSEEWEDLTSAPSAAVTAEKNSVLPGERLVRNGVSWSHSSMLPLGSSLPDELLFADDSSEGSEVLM
The note with it: at 0.1 µM.

For assay [17], the target named is T1, Tyrosine-protein kinase Mer (Homo sapiens). The note with it: at 1 µM.
The target of assay [18] is Hepatocyte growth factor receptor (Homo sapiens) (UniProt P08581). The note with it: at 0.1 µM.
Hepatocyte growth factor receptor (Homo sapiens), sequence (P08581 whole entry): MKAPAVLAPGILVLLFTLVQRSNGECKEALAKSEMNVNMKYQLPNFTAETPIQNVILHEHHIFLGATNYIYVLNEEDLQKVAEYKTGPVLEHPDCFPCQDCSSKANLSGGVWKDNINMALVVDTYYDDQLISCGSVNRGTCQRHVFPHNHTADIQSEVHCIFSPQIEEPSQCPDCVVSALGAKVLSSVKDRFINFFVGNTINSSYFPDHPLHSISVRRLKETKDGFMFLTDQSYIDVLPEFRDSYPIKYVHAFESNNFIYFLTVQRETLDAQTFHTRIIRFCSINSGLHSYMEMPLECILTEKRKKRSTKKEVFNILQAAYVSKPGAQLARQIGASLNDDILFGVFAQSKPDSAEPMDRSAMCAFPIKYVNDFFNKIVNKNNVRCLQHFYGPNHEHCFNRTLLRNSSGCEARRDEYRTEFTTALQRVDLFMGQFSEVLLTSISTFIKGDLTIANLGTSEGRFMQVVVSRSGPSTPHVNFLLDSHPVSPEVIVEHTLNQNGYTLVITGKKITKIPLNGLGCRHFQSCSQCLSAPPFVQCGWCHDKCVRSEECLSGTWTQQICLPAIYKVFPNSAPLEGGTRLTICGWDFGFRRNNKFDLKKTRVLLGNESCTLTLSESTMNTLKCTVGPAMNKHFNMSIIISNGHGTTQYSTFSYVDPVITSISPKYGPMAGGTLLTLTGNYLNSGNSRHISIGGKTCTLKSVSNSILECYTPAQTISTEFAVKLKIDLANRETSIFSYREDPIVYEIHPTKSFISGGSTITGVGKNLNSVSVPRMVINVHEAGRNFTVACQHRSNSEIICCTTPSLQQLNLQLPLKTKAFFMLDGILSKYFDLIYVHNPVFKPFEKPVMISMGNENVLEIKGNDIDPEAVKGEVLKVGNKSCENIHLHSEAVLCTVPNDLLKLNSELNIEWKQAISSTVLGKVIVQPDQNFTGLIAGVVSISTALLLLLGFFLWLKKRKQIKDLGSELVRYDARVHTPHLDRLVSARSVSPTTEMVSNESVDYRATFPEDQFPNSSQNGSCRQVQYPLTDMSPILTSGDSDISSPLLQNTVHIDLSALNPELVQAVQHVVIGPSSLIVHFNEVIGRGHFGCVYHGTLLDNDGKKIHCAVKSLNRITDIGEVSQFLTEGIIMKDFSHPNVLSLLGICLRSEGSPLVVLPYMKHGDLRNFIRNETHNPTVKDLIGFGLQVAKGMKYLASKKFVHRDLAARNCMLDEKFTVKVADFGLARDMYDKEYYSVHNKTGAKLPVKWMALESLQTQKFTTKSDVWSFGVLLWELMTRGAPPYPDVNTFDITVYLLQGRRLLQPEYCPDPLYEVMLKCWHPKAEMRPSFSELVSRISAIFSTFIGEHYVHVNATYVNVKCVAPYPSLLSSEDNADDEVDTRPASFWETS
Assay [19] has the same target. The note with it: at 1 µM.
Assay [20] has as its target T2, Muscle, skeletal receptor tyrosine-protein kinase (Homo sapiens) (UniProt O15146).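 Further: values are mean inhibition of MuSK from the GSK PKIS kinase screening panel.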
T2 sequence (whole entry): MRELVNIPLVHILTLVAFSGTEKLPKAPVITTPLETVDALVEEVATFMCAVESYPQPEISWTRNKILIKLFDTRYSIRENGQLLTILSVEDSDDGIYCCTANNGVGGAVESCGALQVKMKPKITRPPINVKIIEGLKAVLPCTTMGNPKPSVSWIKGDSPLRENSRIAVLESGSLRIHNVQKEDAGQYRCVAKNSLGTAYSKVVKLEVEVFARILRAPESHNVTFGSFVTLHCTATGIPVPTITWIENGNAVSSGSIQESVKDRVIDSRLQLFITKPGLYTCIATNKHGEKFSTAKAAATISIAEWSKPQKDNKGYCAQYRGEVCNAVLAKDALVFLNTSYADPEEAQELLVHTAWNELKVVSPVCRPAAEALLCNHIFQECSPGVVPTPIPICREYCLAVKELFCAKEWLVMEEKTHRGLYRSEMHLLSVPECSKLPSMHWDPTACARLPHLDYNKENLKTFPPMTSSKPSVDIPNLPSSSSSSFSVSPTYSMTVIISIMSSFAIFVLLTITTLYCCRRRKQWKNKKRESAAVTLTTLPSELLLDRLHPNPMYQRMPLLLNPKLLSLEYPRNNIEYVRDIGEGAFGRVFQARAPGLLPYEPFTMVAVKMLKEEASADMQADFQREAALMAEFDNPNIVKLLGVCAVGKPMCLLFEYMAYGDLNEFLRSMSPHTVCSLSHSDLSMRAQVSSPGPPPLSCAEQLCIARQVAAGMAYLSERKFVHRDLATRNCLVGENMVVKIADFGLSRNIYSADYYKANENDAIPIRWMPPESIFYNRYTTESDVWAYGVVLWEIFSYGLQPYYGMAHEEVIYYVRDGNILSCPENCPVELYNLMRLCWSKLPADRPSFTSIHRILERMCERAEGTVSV
The note with it: at 0.1 µM.

Leukocyte tyrosine kinase receptor (Homo sapiens), sequence (P29376 whole entry): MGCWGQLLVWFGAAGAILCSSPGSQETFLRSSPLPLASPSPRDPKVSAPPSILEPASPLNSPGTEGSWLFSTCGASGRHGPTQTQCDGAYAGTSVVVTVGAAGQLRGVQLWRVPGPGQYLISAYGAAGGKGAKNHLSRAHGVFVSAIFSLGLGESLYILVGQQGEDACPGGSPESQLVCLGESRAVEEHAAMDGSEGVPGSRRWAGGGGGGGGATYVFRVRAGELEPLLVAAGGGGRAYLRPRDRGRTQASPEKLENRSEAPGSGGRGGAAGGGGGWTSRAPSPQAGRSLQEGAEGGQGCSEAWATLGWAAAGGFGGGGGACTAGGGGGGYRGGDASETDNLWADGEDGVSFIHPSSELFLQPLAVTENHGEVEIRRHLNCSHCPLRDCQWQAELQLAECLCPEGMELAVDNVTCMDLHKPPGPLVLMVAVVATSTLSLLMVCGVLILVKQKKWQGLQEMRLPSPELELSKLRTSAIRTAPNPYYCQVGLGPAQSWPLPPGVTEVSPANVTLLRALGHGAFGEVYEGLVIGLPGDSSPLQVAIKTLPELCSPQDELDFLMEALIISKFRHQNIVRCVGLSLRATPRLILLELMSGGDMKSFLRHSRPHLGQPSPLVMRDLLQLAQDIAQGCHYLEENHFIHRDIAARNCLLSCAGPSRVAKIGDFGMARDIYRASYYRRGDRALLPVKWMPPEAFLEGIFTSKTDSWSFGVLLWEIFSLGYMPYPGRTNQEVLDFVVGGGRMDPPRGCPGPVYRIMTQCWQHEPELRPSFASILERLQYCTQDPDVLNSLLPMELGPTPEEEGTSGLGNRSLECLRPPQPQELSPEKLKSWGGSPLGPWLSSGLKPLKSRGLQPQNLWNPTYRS
Mast/stem cell growth factor receptor Kit (Homo sapiens), sequence (P10721 whole entry): as the sequence (P10721 whole entry T670I) above, with I670T counted along it
Mast/stem cell growth factor receptor Kit (Homo sapiens), P10721 [D816V], sequence (P10721 whole entry D816V): as the sequence (P10721 whole entry T670I) above, with I670T, D816V counted along it

By inhibition is commonly meant the relative decrease from the control value, in per cent. `Nc1nc(-c2ccccn2)c(-c2ccc3ncccc3n2)s1`: the inhibition was 3.6% in assay [1]; 3.62% in assay [2]; 4.08% in assay [3]; 4.81% in assay [4]; 3.16% in assay [5]; -2.5% in [6]. The inhibition in assay [7] amounted to 2.06%; in assay [8], 0.48%; in assay [9], 0.19%; in assay [10], 2.47%; in [11] it was 2.34%; in [12], 4.59%. The inhibition in assay [13] is 4.44%; in assay [14] it was 2.14%; in [15] it was 3.06%; in assay [16] it was 0.73%; in assay [17] it was 4.5%; in assay [18], 2.46%. In addition, the inhibition in assay [19] worked out at 9.52%; in [20] it was 3.99%.
For the molecule `CS(=O)(=O)Nc1ccc(N/C=C2\C(=O)Nc3ccccc32)cc1`, the inhibition in [1] is 86.6%; in [2], -1.84%; in [3], -0.2%; in [4], 7.79%; in assay [5] it was 61.3%; in assay [6], 4.08%. In addition, the inhibition in assay [7] is 20.4%; in assay [8], -0.69%; in assay [9], 5.83%; in assay [10], 0.19%; in assay [11], 3.76%; in assay [12] it was 0.65%. The inhibition was 12.1% in [13]; -0.91% in assay [14]; 11.3% in assay [15]; -0.15% in assay [16]; 3.63% in [17]; -4.32% in [18]. The inhibition in [19] was -0.23%; in assay [20], 2.12%.
`O=C1NC(=O)C(N2CCc3ccccc32)=C1c1ccc(Cl)cc1`: the inhibition in [1] was found to be 12%; in assay [2], 2.68%; in [3], 2.43%; in [4], 3.14%; in assay [5] it was 3.85%; in assay [6], 7%. For the same molecule, the inhibition is 3.94% in assay [7]; 1.6% in assay [8]; 4.29% in assay [9]; 2.8% in assay [10]; 1.64% in [11]; 6.82% in assay [12]. Moreover, the inhibition in assay [13] is 6.94%; in [14], 5.14%; in assay [15] it was 4.26%; in [16], 4.06%; in assay [17], 6.47%; in assay [18], -1.68%. Also, the inhibition in [19] came out at 7.33%; in assay [20], 2.09%.
In the case of `Nc1ncnc2occ(-c3ccc(NC(=O)Nc4cccc(C(F)(F)F)c4)cc3)c12`, the inhibition in assay [1] amounted to 97.3%; in assay [2], 3.24%; in [3] it was 6.5%; in [4] it was 72.5%; in assay [5], 83.9%; in assay [6], 104%. The inhibition in [7] amounted to 97.8%; in [8] it was 12.1%; in assay [9], 46.7%; in [10], 7.15%; in assay [11] it was 47.1%; in [12] it was 19.4%. In addition, the inhibition in assay [13] came out at 72.2%; in [14] it was 13.3%; in assay [15], 67.8%; in assay [16] it was 3.32%; in assay [17], 31.6%; in assay [18], 3.03%. Besides, the inhibition in assay [19] came to 29%; in assay [20], 72.9%.
`CC(=O)Nc1cccc(C#Cc2cncnc2Nc2ccc(OCc3cccc(F)c3)c(Cl)c2)n1`: the inhibition in assay [1] is 2.11%; in assay [2], -0.94%; in [3], 3.5%; in [4] it was -1.12%; in assay [5], 0.59%; in assay [6] it was 2.08%. In addition, the inhibition in [7] was 4.22%; in assay [8], 1.9%; in [9], 1.84%; in assay [10], -0.61%; in assay [11] it was 1.48%; in assay [12] it was 0.69%. Besides, the inhibition in [13] is 4.88%; in assay [14], 0.67%; in assay [15], 3.79%; in assay [16], -0.16%; in assay [17], 0.67%; in assay [18] it was -2.7%. In addition, the inhibition in assay [19] was found to be 2.91%; in assay [20], 2.44%.
For the molecule `NS(=O)(=O)c1ccc(N/N=C2\C(=O)Nc3ccc(C(=O)NCCc4c[nH]cn4)cc32)cc1`, the inhibition in assay [1] was 7.76%; in [2] it was 3.86%; in assay [3] it was 6.74%; in assay [4], 3.65%; in assay [5], 4%; in assay [6] it was -1.9%. The inhibition stood at 3.01% in assay [7]; 4.09% in assay [8]; 9.31% in assay [9]; 5.2% in assay [10]; 7.32% in [11]; 8.15% in [12]. For the same molecule, the inhibition in assay [13] was 15.6%; in [14] it was 5.07%; in assay [15], 12.6%; in [16] it was 0.87%; in [17], 4.99%; in [18] it was 8.81%. For the same molecule, the values for the inhibition in [19] and in assay [20] were 12.3% and 10.8%, respectively.
Regarding `COc1cc(C)c(NC(=O)CN(C)C)cc1Nc1nc(Nc2cccc(F)c2C(N)=O)c2cc[nH]c2n1`, the inhibition in [1] was found to be 4.07%; in [2], 2.88%; in assay [3], 1.48%; in assay [4], 0.3%; in assay [5] it was 0.56%; in [6] it was 0.02%. Moreover, the inhibition in [7] came to 0.48%; in [8], 1.38%; in assay [9] it was 1.74%; in [10], 92.9%; in assay [11], 95.6%; in [12], 3.5%. Moreover, the inhibition was 1.33% in assay [13]; 2.46% in assay [14]; -0.14% in assay [15]; 2.47% in assay [16]; 7.53% in assay [17]; 3.32% in assay [18]. The figures for the inhibition in [19] and in assay [20] were -1.66% and 5.47%, respectively.
